Bioassay records: PubChem BioAssay, several laboratories
SENP7 inh: SENP7 protease inhibitors, primary screen, biochemical, luminescence, uHTS. inhibition, % at 5 µM. Sentrin-specific protease 7 (Homo sapiens), Q9BQF6. recombinant SENP7, Z-RLRGG-aminoluciferin luminescence, 40 min. AID 434973, 2010. actives 1.5% (n = 330,000);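 active = inhibition above about 50% at the single test dose, limit read from the data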;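 also: plate controls were DMSO with enzyme for no effect and no enzyme buffer wells for full effect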
EBI2 block: EBI2 receptor antagonists, beta-arrestin recruitment, primary screen, cell-based, luminescence, 7a,25-OHC stimulation, uHTS; G-protein coupled receptor 183 (Homo sapiens), P32249; 7a,25-OHC stimulated; inhibition, % at 5 µM; actives 0.81% (n = 360,000); in the data active = inhibition above about 38%;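 also: enzyme fragment complementation signal reports receptor beta-arrestin coupling in cells; 0% = agonist plus DMSO wells and 100% = wells without agonist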
SENP6 block: SENP6 protease inhibitors, primary screen, biochemical, luminescence, uHTS; Sentrin-specific protease 6 (Homo sapiens), Q9GZR1; Recombinant SENP6 catalytic domain, aminoluciferin luminescence; inhibition, % at 10 µM; actives 1.8% (n = 330,000);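 active = inhibition above about 50% at the single tested dose, limit read from the data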;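 also: plate controls were DMSO wells with enzyme for no effect and DMSO wells lacking enzyme for full effect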
Target sequence (Q9GZR1 628-1112 limits assumed): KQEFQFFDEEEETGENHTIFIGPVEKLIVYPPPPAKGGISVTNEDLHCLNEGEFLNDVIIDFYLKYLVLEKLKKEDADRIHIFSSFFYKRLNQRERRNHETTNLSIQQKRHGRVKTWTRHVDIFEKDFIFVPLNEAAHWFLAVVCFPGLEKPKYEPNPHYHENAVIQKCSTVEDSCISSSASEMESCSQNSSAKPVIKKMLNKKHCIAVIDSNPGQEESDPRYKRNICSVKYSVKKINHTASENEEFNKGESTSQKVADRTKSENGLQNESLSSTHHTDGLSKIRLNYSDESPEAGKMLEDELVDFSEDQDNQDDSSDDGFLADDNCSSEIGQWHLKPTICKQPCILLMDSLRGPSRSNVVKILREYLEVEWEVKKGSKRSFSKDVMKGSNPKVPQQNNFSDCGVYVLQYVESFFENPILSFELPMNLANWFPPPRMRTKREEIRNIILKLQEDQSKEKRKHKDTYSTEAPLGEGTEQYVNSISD
SENP8 block-1: SENP8 protease inhibitors, primary screen, biochemical, luminescence; Sentrin-specific protease 8 (Homo sapiens), Q96LD8; purified SENP8, Z-RLRGG-aminoluciferin cleavage; AID 2540, 2010; inhibition, % at 10 µM; actives 1.2% (n = 330,000); in the data active = inhibition above about 50%
SENP8 block-2: human SENP8 protease inhibitors, primary screen, biochemical, fluorescence, Nedd8 protein substrate, uHTS; AID 602440, 2012; actives 0.64% (n = 360,000); recombinant SENP8; inhibition, % at 20 µM; in the data active = inhibition mostly above about 40%, no sharp cut-off; inactive = mostly below about 27%
AHR act: AHR activators, primary screen, cell-based, luminescence, luciferase reporter, human; Aryl hydrocarbon receptor (Homo sapiens), P35869; AHR-responsive luciferase reporter cells; activation, % at 5 µM; actives 2.5% (n = 320,000); in the data active = activation above about 47%;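 also: 0% = vehicle wells and 100% = reference agonist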
The depositor's hits bear a star; . = not tested or not shown. Only some compounds are listed: those with a hit (about 5% of all), similar ones and a draw of the others.

SMILES	SENP7 inh	EBI2 block	SENP6 block	SENP8 block-1	SENP8 block-2	AHR act
CC(Sc1ccc2c(c1)OCCO2)C(=O)Nc1ccc(N2CCOCC2)cc1 (stereo unspecified)	-1	-6	-6	-3	8	0
CCC(C)NC(=O)Cn1c(-c2ccccc2)cc(C(C)=O)c1C (stereo unspecified)	4	-38	3	-4	10	-2
COc1ccc(C2=NN(c3ccccc3)C(=O)/C2=C\c2ccc(O)c(OC)c2)cc1	16	3	17	1	55*	0
O=C1c2ccccc2-c2c1nc1c([n+]2[O-])CCCC1	9	9	-1	-2	42*	13
Cc1ccc(NC(=O)CSc2ccc(-c3cccnc3)nn2)cc1	-7	-4	5	-9	11	25
O=C(NCc1ccccc1)c1c[nH]c2cc3c(cc2c1=O)OCCO3	3	-2	1	-2	-9	77*
O=C(Nc1cccc(NC(=O)c2ccc3c(c2)OCO3)c1)c1ccccc1	42	5	-6	31	-8	32
CCCCNC(=S)NNC(=O)c1cc(-c2cccnc2)nc2ccccc12	0	1	-3	3	-300	54*
O=C1Nc2ccccc2Nc2ncccc21	-7	-8	0	-14	8	1
N#C/C(=C\c1ccc(-c2ccccc2C(=O)O)o1)c1nc2ccccc2[nH]1	9	-5	5	3	-70	14
COc1ccc(S(=O)(=O)N(C)[C@H]2C[C@H]3c4cc(Oc5ccccc5C)ccc4CCN3C(=O)[C@H]2[C@H](C)O)cc1	.	10	.	.	-20	.
O=C1C(Cl)=C(NCCN2CCOCC2)C(=O)c2ccccc21	12	5	27	11	59*	8
COc1cc(OC)cc(C(=O)Nc2ccccc2N2CCOCC2)c1	-8	-1	-6	-6	10	61*
CCOC(=O)C1CCN(S(=O)(=O)CCNC(=O)c2cccc(OC)c2)CC1	3	-3	-10	2	-29	1
Cc1ccnc(NS(=O)(=O)c2ccc(NC(=O)c3ccccc3F)cc2)n1	-2	2	3	-9	11	58*
CCCCN1C=C(C(=O)OCC)C(=O)CC1	.	-3	.	.	5	.
COc1ccc(C)c2sc(=NC(=O)c3ccc(C(C)=O)cc3)n(C)c12	97*	2	89*	82*	-305	23
O=C1c2cccc(NCCCNCCO)c2C(=O)c2cccc(NCCCNCCO)c21	.	-10	.	.	57*	.
CC(C)c1ccc(O)c(C(=O)c2cnn(-c3ccccc3)c2)c1	-11	0	-3	-8	30	13
Cc1c(N=C2NN=C(c3c[nH]c4ccccc34)CS2)c(=O)n(-c2ccccc2)n1C	-7	0	-25	-7	-145	56*
Cc1cc(=O)n2[nH]c(N)c(N=Nc3ccccc3)c2n1	.	-10	.	.	16	2
S=C(Nc1cccc(Br)c1)c1ccccc1	1	-9	-6	-6	11	79*
CCOc1ccc(-c2nnc3ccc(SC(C)C)nn23)cc1	-14	2	-6	-15	-229	51*
COc1cc(NC(=O)c2ccc(Br)cc2)c(OC)cc1NC(=O)c1ccccc1	-3	27	-16	-5	-8	63*
CCOC(=O)c1c(S(=O)(=O)NCCCc2ccco2)c(C)n(C)c1C	10	4	6	-6	7	0
SMILES	SENP7 inh	EBI2 block	SENP6 block	SENP8 block-1	SENP8 block-2	AHR act
Cn1cc(C2=C(c3ccc(Cl)cc3Cl)C(=O)NC2=O)c2ccccc21	-5	49*	-12	-2	13	26
COc1ccc(-c2csc(C(O)c3ccc(F)cc3)n2)cc1OC (stereo unspecified)	.	7	.	.	16	.
O=C(NC1CCCCC1)C(c1ccc(O)cc1)N(C(=O)c1cnccn1)c1cccc(F)c1 (stereo unspecified)	-7	-8	-1	8	17	1
COc1ccccc1C(=O)NC(=S)Nc1cccnc1Cl	4	9	16	7	12	75*
CC(=O)Nc1ccc(CN2C(=O)C(C)(C)ON=C2c2ccc(NC(C)=O)cc2)cc1	.	6	.	.	6	.
C/C(=N\Nc1nc2ccccc2s1)c1ccc(Br)s1	5	22	-9	-6	-46	54*
Cc1ccccc1C(=O)Nc1ccccn1	-3	-6	-2	-4	30	0
CCN(CC(=O)NCc1ccc(F)cc1)S(=O)(=O)c1ccc(C)cc1	-2	-5	-22	-7	11	-1
Cc1cc(C)nc(SC2CCCCC2NS(=O)(=O)c2ccccc2)n1 (stereo unspecified)	1	-4	2	1	22	2
COc1cc(OC)c(NC(=O)CCc2ccccc2)cc1Cl	-5	12	-10	-9	40	50*
O=C(Nc1ccc(O)c(C(=O)O)c1)Oc1ccccc1	56*	-3	76*	60*	-297	2
CCOC(=O)C1=C(C)NC2(O)c3ccccc3C(=O)C12O (stereo unspecified)	16	-3	0	6	35	13
Cn1c(-c2ccccc2Br)n[nH]c1=S	5	-4	5	5	3	-1
O=C1C(=O)c2cccnc2-c2ncccc21	.	-120	.	.	110*	.
Cc1ccc(C(=O)N2CCN(CCNC(=O)C(=O)NCc3ccc(Cl)cc3)CC2)cc1	6	19	21	-5	9	6
Cc1ccc(-c2cc(-c3ccc4c(c3)OCO4)c(C#N)c(N)n2)o1	-1	14	4	2	-272	75*
Cc1cccc(C)c1NC(=S)NC(=O)c1ccc(Br)o1	-2	0	-7	7	23	69*
COc1cc(/C=N/NS(=O)(=O)c2ccc(C)c([N+](=O)[O-])c2)cc([N+](=O)[O-])c1O	-4	1	1	3	41*	1
C#CCn1c(=O)cc(C)c2ccccc21	5	-12	4	1	11	0
O=C(/C=C/Nc1ccccc1F)c1ccc(Br)cc1	.	4	.	.	-51	32
O=C(Nc1ccc(Cl)cc1)Nc1ccc(Cl)c(Cl)c1	-5	.	-1	4	.	21
CCN(Cc1ccccc1)C(=O)COc1ccccc1	-10	5	-15	-7	9	-1
CN(Cc1ccc(F)cc1)S(=O)(=O)c1ccc2[nH]c(=O)[nH]c2c1	.	-8	.	.	3	.
